Screen size: about 5,500 compounds; about 2,000 (36%) were called active. Inconclusive results (about 18%) are left out. No stated cut-off is given here; in the data, active means normalized growth mostly below about 0.91 (no sharp cut-off); inconclusive means no clear call, values can overlap the other calls; inactive means mostly above about 0.92. The list shows a part of the results.
Assay: chemical genetic growth profiling, strain panel (AID 1159580);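 further: tested at 20 µM; growth read once vehicle control cultures reached saturation at 30 °C; 1 = growth at the plate median or of vehicle wells; lower values mean less growth of the strain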
Conditions: S. cerevisiae deletion strains, growth OD

Measured: normalized growth

CCNC(=O)[C@H]1O[C@@H](n2cnc3c(N)nc(NCCc4ccc(CCC(=O)O)cc4)nc32)C(O)[C@H]1O (some centres undefined)
inactive: locus YAL040C, strain CLN3, hits give low values 0.963 | locus YCL061C, strain MRC1 (second series), hits give low values 0.991 | locus YDR363W, strain ESC2, hits give low values 0.972 | locus YER002W, strain NOP16, hits give low values 0.995 | locus YGR078C, strain PAC10, hits give low values 0.992 | locus YJR075W, strain HOC1, hits give low values 0.999 | locus YMR307W, strain GAS1, hits give low values 1 | locus YNL153C, strain GIM3, hits give low values 1 | locus YNL175C, strain NOP13, hits give low values 0.98 | locus YNL197C, strain WHI3, hits give low values 0.981 | locus YNL224C, strain SQS1, hits give low values 1.03 | locus YOR083W, strain WHI5 (second series), hits give low values 0.978 | locus YPL055C, strain LGE1, hits give low values 0.953 | locus YPL241C, strain CIN2, hits give low values 0.976
